# Calls of active or inactive are those of the source. Rule for the calls: active = hit-call score of the fitted dose curve at least 0.9, where 1 is the maximum; inactive = score below 0.9.
# Legend:
# [1] = APR_HepG2_MicrotubuleCSK_1hr: Apredica 1-hour HepG2 Assay for Microtubule CSK Stabilty (AID 2282669); conditions: HepG2 microtubule cytoskeleton imaging, actives raise or lower the signal
# Method in brief: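 Alpha-tubulin immunofluorescence, imaged by automated high-content microscopy with Hoechst nuclear segmentation, measured cytoskeletal change after 1 h dosing of HepG2 at 0.39–200 uM in 0.5% DMSO. Activity fitted in both directions relative to DMSO.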
# [2] = APR_HepG2_NuclearSize_1hr: Apredica 1-hour HepG2 Assay for Nuclear Size (AID 2282670); conditions: high-content imaging, actives raise or lower the signal
# Method in brief: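 Nuclear size measured by high-content imaging of Hoechst 33342 nuclear stain after formaldehyde fixation; human HepG2 line exposed 1 hr to compounds at 0.39–200 uM in 0.5% DMSO, with bidirectional curve fitting relative to DMSO.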
# [3] = APR_HepG2_p53Act_1hr: Apredica 1-hour HepG2 Assay for p53 Activation (AID 2282671); conditions: high-content imaging, actives raise or lower the signal
# Method in brief: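 After 1 h exposure (0.39–200 uM, 0.5% DMSO final, duplicates), fixed HepG2 cells were labelled with anti-p53 antibody plus Hoechst nuclear stain. Fluorescence quantified by automated 20x imaging; changes fitted in both directions against DMSO.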
# [4] = APR_HepG2_MitoticArrest_1hr: Apredica 1-hour HepG2 Assay for Mitotic Arrest (AID 2282672); conditions: high-content imaging, actives raise or lower the signal
# Method in brief: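 Ten-point concentration series (0.39 to 200 uM, duplicates, 0.5% v/v DMSO) applied to human HepG2 liver cells for 1 hr. High-content imaging of phospho-histone H3 and Hoechst-stained nuclei after fixation and permeabilization; DMSO-normalised bidirectional fit.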
# [5] = APR_HepG2_P-H2AX_1hr: Apredica 1-hour HepG2 Assay for H2AX Phosphorylation (AID 2282673); conditions: high-content imaging, actives raise or lower the signal
# Method in brief: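 Phospho-H2A.x immunofluorescence (1:200, FITC secondary) plus Hoechst nuclear stain, quantified by high-content imaging in HepG2 after 1 hr compound exposure. Ten concentrations, 0.39 to 200 uM, in duplicate with 0.5% DMSO; fit both directions against DMSO.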
# [6] = APR_HepG2_MitoMass_1hr: Apredica 1-hour HepG2 Assay for Mitochondrial Mass (AID 2282674); conditions: high-content imaging, actives raise or lower the signal
# Method in brief: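 Mitochondrial mass is taken from MitoTracker Red CMXRos (250 nM, 30 min, pre-fixation) fluorescence imaged at 20x in HepG2 cells. Exposure lasted 1 hr across ten concentrations, 0.39 to 200 uM, 0.5% DMSO; DMSO baseline, bidirectional fitting.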
# [7] = APR_HepG2_CellCycleArrest_24hr: Apredica 24-hour HepG2 Assay for Cell Cycle Arrest (AID 2282905); conditions: imaging, actives raise or lower the signal;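 note: cell cycle arrest scored as ratio of 2N to 4N nuclear DNA content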
# Method in brief: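 Compounds (0.39 to 200 uM, final DMSO 0.5% v/v) are applied to HepG2 cells for 24 hours; cells are then fixed, permeabilized and nuclei labeled with Hoechst 33342. Automated imaging measures DNA content, and activity is fitted in both directions against DMSO.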
# [8] = APR_HepG2_StressKinase_1hr: Apredica 1-hour HepG2 Assay for Stress Kinase (AID 2282906); conditions: HepG2 stress kinase (phospho-c-Jun) imaging, actives raise or lower the signal
# Method in brief: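 High-content imaging of phospho-c-Jun immunostaining (with Hoechst nuclear identification) after a 1 h exposure of HepG2 cells to 10 concentrations from 0.39 to 200 uM, final DMSO 0.5%. Fitted bidirectionally against DMSO.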
# [9] = APR_HepG2_NuclearSize_24hr: Apredica 24-hour HepG2 Assay for Nuclear Size (AID 2282907); conditions: high-content imaging, actives raise or lower the signal
# Method in brief: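 Nuclear size is measured by fluorescence high-content imaging of Hoechst-labelled HepG2 nuclei after 24 hr of treatment (0.39–200 uM, 0.5% DMSO). Cells are fixed in 3.7% formaldehyde before staining, and DMSO serves as the baseline for bidirectional curve fitting.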
# [10] = APR_HepG2_CellLoss_24hr: Apredica 24-hour HepG2 Assay for Cell Loss (AID 2282908); conditions: high-content imaging;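 for AC50: fit in both directions so a hit may be cell loss or gain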
# Method in brief: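 Nuclear count serves as the viability measure: treated cells are fixed, permeabilized and labelled with Hoechst 33342, and six images per well are analysed to identify valid nuclei. Doses span 0.39–200 uM, and activity in either direction is scored against DMSO.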
# [11] = APR_HepG2_MicrotubuleCSK_24hr: Apredica 24-hour HepG2 Assay for Microtubule CSK Stabilty (AID 2282909); conditions: HepG2 microtubule cytoskeleton imaging, actives raise or lower the signal
# Method in brief: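 Compounds were applied to HepG2 cells for 24 hours across 0.39–200 uM in duplicate, with final DMSO at 0.5% v/v. Fixed, permeabilized cells were labeled for alpha-tubulin and nuclei, and tubulin fluorescence was quantified by imaging, fitted bidirectionally against DMSO.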
# [12] = APR_HepG2_MitoticArrest_24hr: Apredica 24-hour HepG2 Assay for Mitotic Arrest (AID 2282910); conditions: high-content imaging, actives raise or lower the signal
# Method in brief: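 Treatment lasted 24 hr in the human HepG2 line at 0.39–200 uM, solvent held at 0.5% DMSO. Fixed cells were stained with Hoechst 33342 and anti-phospho-histone H3, imaged at 20x, and analysed by gain- or loss-of-signal fitting against DMSO.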
# [13] = APR_HepG2_MitoMembPot_24hr: Apredica 24-hour HepG2 Assay for Mitochondrial Membrane Potential (AID 2282911); conditions: imaging, actives raise or lower the signal
# Method in brief: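 HepG2 human liver cells were exposed 24 hr to compounds at 0.39–200 uM (final DMSO 0.5% v/v) in duplicate. MitoTracker Red CMXRos (250 nM, 30 min) was loaded before formaldehyde fixation; fluorescence was imaged by ArrayScan HCS and fitted bidirectionally versus DMSO.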
# [14] = APR_HepG2_MitoMass_24hr: Apredica 24-hour HepG2 Assay for Mitochondrial Mass (AID 2282912); conditions: high-content imaging, actives raise or lower the signal
# Method in brief: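 After 24 hr of treatment at 0.39 to 200 uM, HepG2 cells take up 250 nM MitoTracker Red CMXRos for 30 min and are then fixed with 3.7% formaldehyde. Per-well images are quantified, and any change in either direction is scored against solvent.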
# [15] = APR_HepG2_p53Act_24hr: Apredica 24-hour HepG2 Assay for p53 Activation (AID 2282913); conditions: high-content imaging, actives raise or lower the signal;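 note: p53 protein immunofluorescence averaged per cell in HepG2 with Hoechst nuclei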
# Method in brief: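 HepG2 cells exposed 24 hr to compounds at 0.39–200 uM (10 concentrations, duplicate), final DMSO 0.5% v/v. After formaldehyde fixation and Triton permeabilization, p53 was immunolabeled (sheep anti-p53, Cy5 secondary) with Hoechst 33342 nuclear counterstain, then imaged by high-content fluorescence microscopy.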
# [16] = APR_HepG2_CellCycleArrest_72hr: Apredica 72-hour HepG2 Assay for Cell Cycle Arrest (AID 2282914); conditions: high-content imaging, actives raise or lower the signal
# Method in brief: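 HepG2 cells were exposed to compounds at 0.39–200 uM (0.5% v/v DMSO final, duplicates) for 72 hr, fixed in 3.7% formaldehyde, permeabilized and stained with Hoechst 33342. Nuclear DNA content was quantified by high-content imaging; gain or loss of signal was fitted bidirectionally against DMSO.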
# [17] = APR_HepG2_CellLoss_72hr: Apredica 72-hour HepG2 Assay for Cell Loss (AID 2282915); conditions: high-content imaging
# Method in brief: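 HepG2 cells were exposed for 72 hr to compounds at 0.39–200 uM (ten concentrations, duplicate) in 0.5% v/v final DMSO. Nuclei were stained with Hoechst 33342 after 3.7% formaldehyde fixation, imaged at 20x, and counted; fits bidirectional versus DMSO.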
# [18] = APR_HepG2_MitoMembPot_1hr: Apredica 1-hour HepG2 Assay for Mitochondrial Membrane Potential (AID 2282675); conditions: imaging, actives raise or lower the signal
# Method in brief: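 Mitochondrial membrane potential read as MitoTracker Red CMXRos intensity by automated imaging of fixed HepG2 cells. Dye at 250 nM for 30 min pre-fixation; compounds 0.39 to 200 uM for 1 hour, duplicate wells, 0.5% DMSO.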
# [19] = APR_HepG2_CellLoss_1hr: Apredica 1-hour HepG2 Assay for Cell Loss (AID 2282668); conditions: high-content imaging;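 note: curves fitted both ways against DMSO so gain or loss of cells counts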
# Method in brief: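 Cell number comes from high-content imaging of Hoechst-labelled nuclei in fixed HepG2 cells. Cells were exposed for 1 h to ten concentrations from 0.39 to 200 uM in 0.5% DMSO. Gain or loss was fitted against DMSO controls.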
smiles,measurement,setting,value
CCOC(=O)COc1cc(-c2nn(C)c(OC(F)F)c2Cl)c(F)cc1Cl,outcome,[1],inactive
same,outcome,[2],inactive
same,outcome,[3],inactive
same,outcome,[4],inactive
same,outcome,[5],inactive
same,outcome,[6],inactive
same,outcome,[7],inactive
same,outcome,[8],inactive
same,outcome,[9],inactive
same,outcome,[10],inactive
same,outcome,[11],inactive
same,outcome,[12],inactive
same,outcome,[13],inactive
same,outcome,[14],inactive
same,outcome,[15],inactive
same,outcome,[16],inactive
same,outcome,[17],inactive
C[N+]1(C)CCCCC1,outcome,[1],inactive
same,outcome,[3],inactive
same,outcome,[4],inactive
same,outcome,[5],inactive
same,outcome,[6],inactive
same,outcome,[18],inactive
same,outcome,[7],inactive
same,outcome,[9],inactive
same,outcome,[10],inactive
same,outcome,[11],inactive
same,outcome,[12],inactive
same,outcome,[14],inactive
same,outcome,[15],inactive
same,outcome,[16],inactive
CN(C)C(=O)Nc1cccc(C(F)(F)F)c1,outcome,[19],inactive
same,outcome,[1],inactive
same,outcome,[3],inactive
same,outcome,[4],inactive
same,outcome,[5],inactive
same,outcome,[6],inactive
same,outcome,[7],inactive
same,outcome,[9],inactive
same,outcome,[10],inactive
same,outcome,[11],inactive
same,outcome,[12],inactive
same,outcome,[14],inactive
same,outcome,[15],inactive
same,outcome,[16],inactive
same,outcome,[17],inactive
CNC(=O)ON=C(C)SC,outcome,[19],inactive
same,outcome,[1],inactive
same,outcome,[3],inactive
same,outcome,[4],inactive
same,outcome,[5],inactive
same,outcome,[6],inactive
same,outcome,[18],inactive
same,outcome,[7],inactive
same,outcome,[9],inactive
same,outcome,[10],inactive
same,outcome,[11],inactive
same,outcome,[12],inactive
same,outcome,[14],inactive
same,outcome,[15],inactive
same,outcome,[16],inactive
same,outcome,[17],inactive
COc1cc(OC)nc(Sc2cccc(Cl)c2C(=O)O)n1,outcome,[19],inactive
same,outcome,[1],inactive
same,outcome,[2],inactive
same,outcome,[3],inactive
same,outcome,[4],inactive
same,outcome,[5],inactive
same,outcome,[6],inactive
same,outcome,[7],inactive
same,outcome,[9],inactive
same,outcome,[10],inactive
same,outcome,[11],inactive
same,outcome,[12],inactive
same,outcome,[13],inactive
same,outcome,[14],inactive
same,outcome,[15],inactive
same,outcome,[16],inactive
same,outcome,[17],inactive
CCCCOC(=O)c1ccccc1C(=O)O,outcome,[19],inactive
same,outcome,[1],inactive
same,outcome,[3],inactive
same,outcome,[4],inactive
same,outcome,[5],inactive
same,outcome,[6],inactive
same,outcome,[18],inactive
same,outcome,[7],inactive
same,outcome,[8],inactive
same,outcome,[9],inactive
same,outcome,[10],inactive
same,outcome,[11],inactive
same,outcome,[12],inactive
same,outcome,[14],inactive
same,outcome,[15],inactive
same,outcome,[16],inactive
same,outcome,[17],inactive
CCCSP(=O)(OCC)Oc1ccc(Br)cc1Cl (stereo unspecified),outcome,[1],inactive
same,outcome,[2],inactive
same,outcome,[3],inactive
same,outcome,[4],inactive
same,outcome,[5],inactive
same,outcome,[6],inactive
same,outcome,[7],inactive
same,outcome,[9],inactive
same,AC50,[10],108 µM (active)
same,AC50,[11],113 µM (active)
same,outcome,[12],inactive
same,outcome,[13],inactive
same,outcome,[14],inactive
same,outcome,[15],inactive
same,outcome,[16],inactive
C=C(C)[C@H]1Cc2c(ccc3c2O[C@@H]2COc4cc(OC)c(OC)cc4[C@@H]2C3=O)O1,AC50,[1],4.74 µM (active)
same,outcome,[2],inactive
same,outcome,[4],inactive
same,outcome,[5],inactive
same,outcome,[6],inactive
same,outcome,[18],inactive
same,AC50,[7],0.0391 µM (active)
same,outcome,[8],inactive
same,outcome,[9],inactive
same,AC50,[10],15.7 µM (active)
same,outcome,[11],inactive
same,outcome,[12],inactive
same,AC50,[13],0.295 µM (active)
same,outcome,[14],inactive
same,AC50,[16],0.283 µM (active)
CSc1nnc(C(C)(C)C)c(=O)n1N,outcome,[1],inactive
same,outcome,[3],inactive
same,outcome,[4],inactive
same,outcome,[5],inactive
same,outcome,[6],inactive
same,outcome,[7],inactive
same,outcome,[9],inactive
same,outcome,[10],inactive
same,outcome,[11],inactive
same,outcome,[12],inactive
same,outcome,[13],inactive
same,outcome,[14],inactive
same,outcome,[15],inactive
same,outcome,[16],inactive
O=c1ccc(=O)[nH][nH]1,outcome,[19],inactive
same,outcome,[1],inactive
same,outcome,[3],inactive
same,outcome,[4],inactive
same,outcome,[5],inactive
same,outcome,[6],inactive
same,outcome,[18],inactive
same,outcome,[7],inactive
same,outcome,[8],inactive
same,outcome,[9],inactive
same,outcome,[10],inactive
same,outcome,[11],inactive
same,outcome,[12],inactive
same,outcome,[14],inactive
same,outcome,[15],inactive
same,outcome,[16],inactive
CC(=NC#N)N(C)Cc1ccc(Cl)nc1,outcome,[1],inactive
same,outcome,[3],inactive
same,outcome,[4],inactive
same,outcome,[5],inactive
same,outcome,[6],inactive
same,outcome,[18],inactive
same,outcome,[7],inactive
same,outcome,[9],inactive
same,outcome,[10],inactive
same,outcome,[11],inactive
same,outcome,[12],inactive
same,outcome,[14],inactive
same,outcome,[15],inactive
same,outcome,[16],inactive
same,outcome,[17],inactive
